# Measured values reported in PubChem BioAssay (NCATS).
# Values joined by “and” are separate entries in the source; they are usually repeats but may differ in a detail not shown here. Identical values can stand only once. A number with no mark means an inactive call. Records with an inconclusive call do not appear. A call without a number means that no potency is given here. Active and inactive are the calls of the source. Calls come from the whole dose curve; as a rule, active = well fitted curve in the direction sought with a large enough effect; inconclusive = small, poorly fitted or top-dose-only effect, or another doubt; inactive = no such curve, though single readings can be large; an effect the other way counts as inactive or inconclusive.
# What was measured:
# Furin (Homo sapiens) = Furin (Homo sapiens) (UniProt P09958); assay: Furin counterscreen qHTS for Zika virus inhibitors (AID 1347149); conditions: furin enzymatic counterscreen, fluorogenic substrate; series mostly up to 114 µM;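 note: purified recombinant full-length human furin enzyme at 5 nM; fluorescence gain from furin cutting a BOC-RVRR-AMC peptide substrate over 15 min; top concentration of the series differs between compounds; nearly all actives have a fitted effect of over 70% in size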
# Chain of Furin (Homo sapiens) (P09958 whole entry, looked up): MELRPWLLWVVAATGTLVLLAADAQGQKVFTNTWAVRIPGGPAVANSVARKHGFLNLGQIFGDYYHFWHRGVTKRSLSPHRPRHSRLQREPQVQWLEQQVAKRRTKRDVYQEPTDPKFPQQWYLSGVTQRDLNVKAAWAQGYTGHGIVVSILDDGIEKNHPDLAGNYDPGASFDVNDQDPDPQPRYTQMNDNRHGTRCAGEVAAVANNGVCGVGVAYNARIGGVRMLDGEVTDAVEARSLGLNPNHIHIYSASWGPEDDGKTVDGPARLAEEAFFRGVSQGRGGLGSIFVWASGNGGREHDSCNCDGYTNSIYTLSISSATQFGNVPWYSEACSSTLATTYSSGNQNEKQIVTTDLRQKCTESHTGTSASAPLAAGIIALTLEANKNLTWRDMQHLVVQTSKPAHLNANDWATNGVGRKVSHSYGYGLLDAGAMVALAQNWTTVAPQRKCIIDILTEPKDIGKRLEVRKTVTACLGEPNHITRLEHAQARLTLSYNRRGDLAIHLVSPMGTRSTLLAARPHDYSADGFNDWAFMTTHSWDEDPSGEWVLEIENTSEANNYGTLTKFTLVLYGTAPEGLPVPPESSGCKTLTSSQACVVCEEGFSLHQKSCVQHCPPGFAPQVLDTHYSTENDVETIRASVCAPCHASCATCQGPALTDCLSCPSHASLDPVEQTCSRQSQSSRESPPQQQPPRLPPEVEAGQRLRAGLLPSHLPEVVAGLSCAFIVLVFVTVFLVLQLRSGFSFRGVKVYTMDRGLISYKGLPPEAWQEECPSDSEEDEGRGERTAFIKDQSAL
# Method in brief: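 Counterscreen measures cleavage of 2 microM BOC-RVRR-AMC, below its ~15 microM Km, by 5 nM full-length human furin at pH 7.0 after a 15-min compound preincubation. Inhibition derives from the 15-min fluorescence increase at 37C.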
# [1] = system: Zika virus NS2B-NS3 protease (linked construct); assay: Confirmatory screen NINDS AMC qHTS for Zika virus inhibitors (AID 1347152); conditions: Purified linked NS2B-NS3, AMC substrate fluorescence; note: potency is the fitted concentration of half-maximal effect; nearly all actives have a fitted effect of over 70% in size
# Method in brief: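 Concentration-response confirmation used the NINDS linked protease (NS2B hydrophilic domain joined to NS3 protease domain), 1 nM, with a 15-min compound preincubation. Substrate, Nle-KRR-AMC at 10 microM, was read by UV fluorescence before and after 15 min.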
# [2] = Confirmatory screen GU Rhodamine qHTS for Zika virus inhibitors qHTS (AID 1347157); conditions: purified enzyme assay, Rhodamine110 substrate fluorescence, 15 min; series mostly up to 114 µM; note: nearly all actives have a fitted effect of over 70% in size; note: potency is the fitted concentration of half-maximal effect
# Method in brief: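 A qHTS format was used, with compound concentrations ranging up to 114 microM. Each compound was preincubated with 25 nM NS2B-NS3 protease, and the substrate was then added at 1.5 microM. Curves were fitted with a 4-parameter Hill model.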
# [3] = system: Zika virus NS2B-NS3 protease (unlinked complex); assay: Primary screen GU Rhodamine qHTS for Zika virus inhibitors: Unlinked NS2B-NS3 protease assay (AID 1347159); conditions: Recombinant ZIKV NS2B-NS3 protease, Rhodamine110 substrate fluorescence; series mostly up to 107 µM; note: nearly all actives have a fitted effect of over 60% in size; note: potency is the fitted concentration of half-maximal effect
# Method in brief: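 In dose–response format, inhibition of unlinked protease (25 nM) was measured with 1.5 microM bis-peptide Rhodamine110 substrate. Aprotinin served as the intraplate control.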
# [4] = system: Zika virus NS2B-NS3 protease (linked construct); assay: Primary screen NINDS Rhodamine qHTS for Zika virus inhibitors (AID 1347160); conditions: purified NS2B-NS3 protease, Rhodamine110 substrate fluorescence; series mostly up to 57.1 µM; note: nearly all actives have a fitted effect of over 55% in size; note: potency is the fitted concentration of half-maximal effect
# Method in brief: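 Each compound, titrated, sat 15 min with 25 nM linked protease before 1.5 microM Rhodamine110 substrate went in. Fluorescence gain over the next 15 min, in pH 8.0 Tris with Tween 20, gave Hill-fitted curves.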
# [5] = Confirmatory screen NINDS Rhodamine qHTS for Zika virus inhibitors (AID 1347161); conditions: purified enzyme assay, Rhodamine110 substrate fluorescence, 15 min; series mostly up to 114 µM; note: nearly all actives have a fitted effect of over 60% in size; note: potency is the fitted concentration of half-maximal effect;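 for activity change, negative = inhibition: purified Zika NS2B-NS3 protease with linked NS2B cofactor domain and Rhodamine110 peptide substrate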
# Method in brief: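 qHTS dose-response: 25 nM linked protease, pH 8.0 Tris/Tween buffer, cpd titration, 15 min RT preinc, 1.5 microM Rhod110 peptide, 15 min reaction (~15% conversion), Ex480/Em540; 4-parameter Hill fit.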
# [6] = system: Zika virus NS2B-NS3 protease (linked); assay: 384 well plate NINDS AMC confirmatory qHTS for Zika virus inhibitors (AID 1347163); conditions: Recombinant NS2B-NS3 protease, Ac-VKTGKR-AMC fluorescence; note: potency is the fitted concentration of half-maximal effect; nearly all actives have a fitted effect of over 50% in size
# Method in brief: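 Fluorescence at 355/460 nm was read after 25 minutes of cleavage of 30 microM Ac-VKTGKR-AMC at room temperature, in the dark. Before substrate addition, compounds (up to 1 mM final) sat ~15 minutes with 5, 30 or 60 nM linked protease. Signals were normalized to no-enzyme and no-inhibitor wells.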
# [7] = system: Zika virus NS2B-NS3 protease (linked construct); assay: 384 well plate NINDS Rhodamine confirmatory qHTS for Zika virus inhibitors (AID 1347164); conditions: rhodamine-110 peptide substrate fluorescence; note: potency is the fitted concentration of half-maximal effect; nearly all actives have a fitted effect of over 65% in size
# Method in brief: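 Cleavage of Ac-LKRR-Rhodamine 110 (10 microM final) by linked protease (final 5, 30 or 60 nM) was followed as fluorescence at 485/538 nm after 25 min, room temperature, dark. Compounds preincubated ~15 min.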
# [8] = Vero cells viability qHTS for Zika virus inhibitors (AID 1347167); conditions: cytotoxicity counter-screen (Zika); series mostly up to 45.9 µM
# Method in brief: (§1)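 Luminescent ATP readout (CellTiter Glo) after 30 min at 37 degrees C gives viability; cells in DMEM + 4% FBS were treated 24 to 48 hours with compound, following overnight attachment.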
# [9] = HepG2 cells viability qHTS for Zika virus inhibitors (AID 1347168); conditions: Zika counter-screen; series mostly up to 45.9 µM
# Method in brief: as §1
# [10] = Tertiary RLuc qRT-PCR qHTS assay for Zika virus inhibitors (AID 1347169); conditions: infected Vero cells, reporter luminescence, 48-72 h; series mostly up to 45.9 µM; note: top concentration of the series differs between compounds; nearly all actives have a fitted effect of over 55% in size
# Method in brief: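 Inhibition of ZIKV-RLuc replication in Vero cells, read as Renilla luminescence 1-1.5 hrs after live-cell substrate addition, following 48-72 hrs infection at MOI 1-2 in presence of compound.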
# [11] = ZIKV-mCherry secondary qHTS for Zika virus inhibitors (AID 1347158); conditions: Vero cells, ZIKV-mCherry infection imaging, 48-72 h; series mostly up to 49.2 µM; note: top concentration of the series differs between compounds
# Method in brief: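 Percent infection is the share of Hoechst-identified Vero nuclei with mCherry signal above 450 RFU (3 SD over negative controls). Cells were infected with recombinant ZIKV-mCherry at MOI 1 after compound addition and imaged 48–72 h later.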
# [12] = qHTS to identify inhibitors of the type 1 interferon - major histocompatibility complex class I in skeletal muscle: primary screen against the NCATS Mechanism Interrogation Plate v5.0 (MIPE) Libary (AID 1347411); conditions: iHSKM cells + IFN-b, HiBiT-tagged MHC-I luminescence, 24 h; series mostly up to 45.8 µM; note: nearly all actives have a fitted effect of over 65% in size
# Method in brief: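 Luminescence from CRISPR HiBit-tagged endogenous HLA-B in human myoblasts reported MHC class I level after 24 h of IFN-beta (4 ng/ml) plus compound. Compounds ran as 11-point 1:3 series, top 46 uM final.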
# [13] = qHTS to identify inhibitors of the type 1 interferon - major histocompatibility complex class I in skeletal muscle: primary screen against the NCATS Pharmaceutical Collection (AID 1347407); conditions: human skeletal muscle cells, IFN-b-induced MHC-I HiBiT luminescence, 24 h; series mostly up to 45.9 µM;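 note: luminescence of HiBiT knocked into endogenous HLA-B as interferon-induced MHC class I level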
# Method in brief: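 A qHTS format is used: 8-point, 1:5 compound series with 46 uM top final concentration, applied alongside 4 ng/ml IFN-beta to HLA-B*08:01-HiBiT knock-in myoblasts. Luminescence is measured after 24 h treatment.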
# [14] = molecular target: Protein phosphatase 1D (Homo sapiens) (UniProt O15297); assay: RapidFire Mass Spectrometry qHTS Assay for Modulators of WT P53-Induced Phosphatase 1 (WIP1) (AID 1347424); conditions: WIP1 dephosphorylation of phosphopeptide, RapidFire MS; series mostly up to 63 µM;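 note: amount of dephosphorylated VEPPL-S-QETFS peptide product formed by WIP1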
# Chain of Protein phosphatase 1D (Homo sapiens) (O15297 whole entry, looked up): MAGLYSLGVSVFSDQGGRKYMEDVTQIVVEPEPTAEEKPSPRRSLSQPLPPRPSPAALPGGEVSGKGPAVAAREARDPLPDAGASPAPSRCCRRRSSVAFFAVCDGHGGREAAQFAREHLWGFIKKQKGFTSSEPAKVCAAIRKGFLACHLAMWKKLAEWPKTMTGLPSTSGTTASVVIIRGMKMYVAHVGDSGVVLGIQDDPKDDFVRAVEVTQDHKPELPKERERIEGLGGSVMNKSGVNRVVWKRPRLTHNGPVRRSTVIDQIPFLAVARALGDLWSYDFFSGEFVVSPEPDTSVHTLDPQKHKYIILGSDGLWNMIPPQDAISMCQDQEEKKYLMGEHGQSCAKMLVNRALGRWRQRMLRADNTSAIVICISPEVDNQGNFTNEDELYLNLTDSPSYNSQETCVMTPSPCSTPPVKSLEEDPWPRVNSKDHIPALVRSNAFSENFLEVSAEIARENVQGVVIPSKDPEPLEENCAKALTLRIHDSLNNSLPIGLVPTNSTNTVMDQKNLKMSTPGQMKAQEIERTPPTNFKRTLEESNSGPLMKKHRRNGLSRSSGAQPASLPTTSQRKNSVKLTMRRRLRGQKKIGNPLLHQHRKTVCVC
# Method in brief: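 RapidFire mass spectrometry measured dephosphorylated peptide after 5 min room-temperature reaction of 2 uM VEPPL-pS-QETFS with 10 nM WIP1 (50 mM Tris-HCl pH 7.5, 30 mM MgCl2, 0.1 mM EGTA, BSA), following 1 hr compound preincubation; 1 uM isotope-labelled product standard.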
# [15] = molecular target: Protein phosphatase 1D (Homo sapiens) (UniProt O15297); assay: Rhodamine-PBP qHTS Assay for Modulators of WT P53-Induced Phosphatase 1 (WIP1) (AID 1347425); conditions: recombinant WIP1, Rhodamine-PBP phosphate fluorescence, real-time; series mostly up to 57.5 µM
# Method in brief: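 WIP1 (5 nM final) was preincubated with compound for 1 hour at room temperature. It then dephosphorylated 10 uM VEPPL-pS-QETFS peptide in Tris-HCl pH 7.5 with 30 mM MgCl2. Released Pi was detected by 10 uM Rh-PBP fluorescence (ex 525/em 598 nm) read at 1-min intervals for 11 min, as delta f1 - f0.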
# [16] = system: Zika virus NS2B-NS3 protease (unlinked); assay: Optimization of GU AMC qHTS for Zika virus inhibitors: Unlinked NS2B-NS3 protease assay (AID 1347151); conditions: recombinant ZIKV NS2B-NS3 protease, fluorogenic AMC substrate; series mostly up to 114 µM; note: potency is the fitted concentration of half-maximal effect; nearly all actives have a fitted effect of over 80% in size
# Method in brief: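 In this qHTS, compounds acted on 25 nM unlinked Zika NS2B–NS3 in pH 8.0 Tris/Tween buffer. Cleavage of an AMC peptide ran 15 min at room temperature, to about 20% conversion.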
# [17] = qHTS to identify inhibitors of the type 1 interferon - major histocompatibility complex class I in skeletal muscle: primary screen against the NCATS LOPAC collection (AID 1347405); conditions: iHSKM muscle cells, IFN-b-induced MHC-I HiBiT luminescence, 24 h; series mostly up to 45.9 µM;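 note: lytic HiBiT luminescence reporting HLA-B protein level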
# Method in brief: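 After 24 h at 37 C with compounds (7-point, 1:4.3 dilutions, 46 uM top final) plus 4 ng/ml IFN-beta, luminescence from lytic HiBiT detection was measured. HLA-B*08:01 in C25cl48 myoblasts carried an endogenous C-terminal HiBiT tag; medium lacked dexamethasone.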
# [18] = qHTS for inhibitors of adenylyl cyclases using a fission yeast platform: a pilot screen against the NCATS LOPAC library (AID 1347410); conditions: S. pombe CHP2027, fbp1-GFP fluorescence, 18 h, yeast expressing mammalian AC9 and human GNAS; series mostly up to 57.5 µM
# Method in brief: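 Inhibition of GNAS-stimulated AC9 activity in S. pombe was inferred from derepression of a PKA-repressed fbp1-GFP reporter, measured as cytometric fluorescence after 18 h at 30C with compounds at up to 57 µM.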
smiles,measurement,setting,value
O=C(O)Cc1cc(I)c(Oc2ccc(O)c(I)c2)c(I)c1,outcome,Furin (Homo sapiens),inactive
same,Potency,[1],15.6 µM (active)
same,Potency,[2],2.21 µM (active) and 10 µM (active)
same,Potency,[3],7.08 µM (active)
same,Potency,[4],3.16 µM (active)
same,Potency,[5],2.21 µM (active) and 7.94 µM (active)
same,Potency,[6],2.82 µM (active)
same,Potency,[7],3.16 µM (active)
same,outcome,[8],inactive
same,outcome,[9],inactive
same,"activity change, negative = inhibition",[10],45.7% [at 0.566 µM]
Cc1cc(-c2ccc(N=Nc3c(S(=O)(=O)O)cc4cc(S(=O)(=O)O)cc(N)c4c3O)c(C)c2)ccc1N=Nc1c(S(=O)(=O)O)cc2cc(S(=O)(=O)O)cc(N)c2c1O,Potency,[2],2.24 µM (active)
same,outcome,[11],inactive
same,Potency,[5],2.24 µM (active)
same,Potency,[6],20 µM (active)
same,Potency,[7],7.94 µM (active)
same,Potency,[10],inactive
COc1cc(C)c(/C=C/C(C)=C/C=C/C(C)=C/C(=O)O)c(C)c1C,Potency,[12],inactive
CC(C)(C)CC(C)(C)c1cc(Cc2cc(C(C)(C)CC(C)(C)C)cc(-n3nc4ccccc4n3)c2O)c(O)c(-n2nc3ccccc3n2)c1,outcome,Furin (Homo sapiens),inactive
same,Potency,[2],inactive
same,Potency,[5],inactive
same,"activity change, negative = inhibition",[10],-2.91% [at 1.74 µM]
CCN(CC)CCOCCOC(=O)C(CC)(CC)c1ccccc1,Potency,[3],inactive
same,Potency,[4],inactive
O=C1c2ccccc2C(=O)c2c1ccc(O)c2O,outcome,[13],inactive
same,outcome,[14],inactive
same,outcome,[15],inactive
CO[C@H]1O[C@@H]2O[C@@]3(C)CC[C@H]4[C@H](C)CC[C@@H]([C@H]1C)[C@@]24OO3,Potency,[12],inactive
COc1ccc(C[C@H](C)NC[C@@H](O)c2ccc(O)c(NC=O)c2)cc1,Potency,[3],inactive
same,Potency,[4],inactive
Oc1ccc(/C=C/c2cc(O)cc(O)c2)cc1,Potency,[16],26.7 µM (active)
same,outcome,[17],inactive
same,outcome,[13],inactive
same,outcome,[18],inactive
same,Potency,[12],inactive
same,outcome,[14],inactive
N[C@@H](Cc1cc(I)c(Oc2ccc(O)c(I)c2)c(I)c1)C(=O)O,outcome,Furin (Homo sapiens),inactive
same,Potency,[3],14.1 µM (active)
same,Potency,[5],inactive
same,"activity change, negative = inhibition",[10],35% [at 3.57 µM]
Nc1ccc(N=Nc2ccccc2)c(N)n1,outcome,[13],inactive
same,outcome,[14],inactive
same,outcome,[15],inactive
CC[C@H]1OC(=O)[C@H](C)[C@@H](O[C@H]2C[C@@](C)(OC)[C@@H](O)[C@H](C)O2)[C@H](C)[C@@H](O[C@@H]2O[C@H](C)C[C@H](N(C)C)[C@H]2O)[C@](C)(O)C[C@@H](C)CN(C)[C@H](C)[C@@H](O)[C@]1(C)O,Potency,[12],inactive
CC1CC(OC(=O)C(O)c2ccccc2)CC(C)(C)C1 (configuration not stated),Potency,[4],inactive
CC(=O)Oc1cccc2c1C(=O)c1c(OC(C)=O)cc(C(=O)O)cc1C2=O,outcome,[13],inactive
same,outcome,[14],inactive
same,outcome,[15],inactive
COc1ccc([C@@H]2CC(=O)c3c(O)cc(O[C@@H]4O[C@H](CO[C@@H]5O[C@@H](C)[C@H](O)[C@@H](O)[C@H]5O)[C@@H](O)[C@H](O)[C@H]4O)cc3O2)cc1O,Potency,[12],inactive
COc1ccc2nc(NC(=O)Nc3ccccc3)sc2c1,outcome,[13],inactive
same,outcome,[14],inactive
NC[C@H]1O[C@H](O[C@H]2[C@H](O)[C@@H](O[C@H]3O[C@H](CO)[C@@H](O)[C@H](N)[C@H]3O)[C@H](N)C[C@@H]2N)[C@H](N)C[C@@H]1O,Potency,[12],inactive
CC1(C)C(\C=C/C=C\C=C/C=C2/N(CCCCS(=O)(=O)O)c3ccc4ccccc4c3C2(C)C)=[N+](CCCCS(=O)(=O)[O-])c2ccc3ccccc3c21,Potency,[2],3.98 µM (active)
same,outcome,[11],inactive
same,Potency,[5],5.62 µM (active)
same,Potency,[6],39.8 µM (active)
same,Potency,[7],4.47 µM (active)
